{
  "source": "PubChem BioAssay (NCATS)",
  "note": "Inconclusive results are not listed. Calls of active or inactive are those of the source. The call rests on the fitted dose curve; in most records, active means well fitted cell-killing curve with a large enough effect; inconclusive means small, poorly fitted or top-dose-only effect, or effect the other way; inactive means flat fitted curve, though single readings scatter. On the % scale 0 is the no-effect control and ±100 the full control effect; potency means the concentration at half of the fitted maximal effect.",
  "data": [
    {"system": "JEG-3", "test": "Primary qHTS to identify gynecologic anti-cancer compounds using libraries of approved drugs and bioactive compounds (AID 1345084); further: nearly all actives have a fitted effect of over 55% in size", "details": "Gynecologic cancer cell panel viability, ATPlite luminescence, 48 h; series mostly up to 57.5 µM; activity change, negative = cytotoxicity: at the top concentration", "summary_of_the_method": "(§1)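 Cells, 1,000 per well, were allowed to settle for 16 h at 37 C before compound addition. Five concentrations were tested for 48 h, and viability was read by ATPlite luminescence after 15 min at room temperature.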", "values": [
      {"molecule": "Nc1ccc(N=Nc2ccccc2)c(N)n1", "activity change, negative = cytotoxicity": "-5.19% (inactive)"},
      {"molecule": "CC(C)(C)c1ccc(CN2CCN(C(c3ccccc3)c3ccc(Cl)cc3)CC2)cc1", "note": "(stereo not given)", "activity change, negative = cytotoxicity": "-1.64% (inactive)"},
      {"molecule": "COc1ccc(C[C@H](C)NC[C@@H](O)c2ccc(O)c(NC=O)c2)cc1", "activity change, negative = cytotoxicity": "-12.4% (inactive)"},
      {"molecule": "O=C(OCc1ccccc1)c1ccc(O)cc1", "activity change, negative = cytotoxicity": "-12.2% (inactive)"},
      {"molecule": "COc1ccc2nc(NC(=O)Nc3ccccc3)sc2c1", "Potency": "20 µM (active)"},
      {"molecule": "O=C(O)Cc1cc(I)c(Oc2ccc(O)c(I)c2)c(I)c1", "activity change, negative = cytotoxicity": "-0.563% (inactive)"},
      {"molecule": "C=C1[C@H](CO)[C@@H](O)C[C@@H]1n1cnc2c(=O)[nH]c(N)nc21", "activity change, negative = cytotoxicity": "26.6% (inactive)"},
      {"molecule": "N[C@@H](Cc1cc(I)c(Oc2ccc(O)c(I)c2)c(I)c1)C(=O)O", "activity change, negative = cytotoxicity": "7.9% (inactive)"},
      {"molecule": "CCN(CC)CCOCCOC(=O)C(CC)(CC)c1ccccc1", "activity change, negative = cytotoxicity": "-21.7% (inactive)"},
      {"molecule": "CO[C@H]1C[C@@H]2CC[C@@H](C)[C@@](O)(O2)C(=O)C(=O)N2CCCC[C@H]2C(=O)O[C@H]([C@H](C)C[C@@H]2CC[C@@H](OC(=O)C(C)(CO)CO)[C@H](OC)C2)CC(=O)[C@H](C)/C=C(\\C)[C@@H](O)[C@@H](OC)C(=O)[C@H](C)C[C@H](C)/C=C/C=C/C=C/1C", "activity change, negative = cytotoxicity": "5.3% (inactive)"},
      {"molecule": "CC(=O)Oc1cccc2c1C(=O)c1c(OC(C)=O)cc(C(=O)O)cc1C2=O", "activity change, negative = cytotoxicity": "0.987% (inactive)"},
      {"molecule": "C/C(=C\\C(=O)OCCCCCCCCC(=O)O)C[C@@H]1OC[C@H](C[C@@H]2O[C@H]2[C@@H](C)[C@H](C)O)[C@@H](O)[C@H]1O", "activity change, negative = cytotoxicity": "26.5% (inactive)"},
      {"molecule": "CC(=O)Nc1ccc(NC(=S)NC(=O)c2ccc(C(C)(C)C)cc2)cc1", "activity change, negative = cytotoxicity": "-10.9% (inactive)"},
      {"molecule": "C=C1CC[C@H](O)CC1=C/C=C1\\CCC[C@]2(C)[C@@H]([C@H](C)/C=C/[C@H](C)C(C)C)CC[C@@H]12", "activity change, negative = cytotoxicity": "-5.95% (inactive)"},
      {"molecule": "CN(C)CCCSc1ccccc1NC(=O)/C=C/c1ccccc1", "activity change, negative = cytotoxicity": "-6.92% (inactive)"},
      {"molecule": "O=C1c2ccccc2C(=O)c2c1ccc(O)c2O", "activity change, negative = cytotoxicity": "0.143% (inactive)"},
      {"molecule": "C[C@]12CC[C@@H]3c4ccc(OC(=O)c5ccccc5)cc4CC[C@H]3[C@@H]1CC[C@@H]2O", "activity change, negative = cytotoxicity": "-0.984% (inactive)"},
      {"molecule": "CC1CC(OC(=O)C(O)c2ccccc2)CC(C)(C)C1", "note": "(stereo not given)", "activity change, negative = cytotoxicity": "-3.3% (inactive)"},
      {"molecule": "O=C(O)CCC(=O)c1ccc(-c2ccccc2)cc1", "activity change, negative = cytotoxicity": "-9.72% (inactive)"}
    ]},
    {"system": "OV90", "test": "Primary qHTS to identify gynecologic anti-cancer compounds using libraries of approved drugs and bioactive compounds (AID 1345084); further: nearly all actives have a fitted effect of over 55% in size", "details": "Gynecologic cancer cell panel viability, ATPlite luminescence, 48 h; series mostly up to 57.5 µM; activity change, negative = cytotoxicity: at the top concentration", "summary_of_the_method": "as §1", "values": [
      {"molecule": "CC(C)(C)c1ccc(CN2CCN(C(c3ccccc3)c3ccc(Cl)cc3)CC2)cc1", "note": "(stereo not given)", "activity change, negative = cytotoxicity": "-5.5% (inactive)"},
      {"molecule": "COc1ccc(C[C@H](C)NC[C@@H](O)c2ccc(O)c(NC=O)c2)cc1", "activity change, negative = cytotoxicity": "-23.8% (inactive)"},
      {"molecule": "O=C(OCc1ccccc1)c1ccc(O)cc1", "activity change, negative = cytotoxicity": "-11.6% (inactive)"},
      {"molecule": "COc1ccc2nc(NC(=O)Nc3ccccc3)sc2c1", "Potency": "22.4 µM (active)"},
      {"molecule": "O=C(O)Cc1cc(I)c(Oc2ccc(O)c(I)c2)c(I)c1", "activity change, negative = cytotoxicity": "8.9% (inactive)"},
      {"molecule": "C=C1[C@H](CO)[C@@H](O)C[C@@H]1n1cnc2c(=O)[nH]c(N)nc21", "activity change, negative = cytotoxicity": "4.3% (inactive)"},
      {"molecule": "N[C@@H](Cc1cc(I)c(Oc2ccc(O)c(I)c2)c(I)c1)C(=O)O", "activity change, negative = cytotoxicity": "10.1% (inactive)"},
      {"molecule": "CO[C@H]1C[C@@H]2CC[C@@H](C)[C@@](O)(O2)C(=O)C(=O)N2CCCC[C@H]2C(=O)O[C@H]([C@H](C)C[C@@H]2CC[C@@H](OC(=O)C(C)(CO)CO)[C@H](OC)C2)CC(=O)[C@H](C)/C=C(\\C)[C@@H](O)[C@@H](OC)C(=O)[C@H](C)C[C@H](C)/C=C/C=C/C=C/1C", "activity change, negative = cytotoxicity": "-33.1% (inactive)"},
      {"molecule": "C/C(=C\\C(=O)OCCCCCCCCC(=O)O)C[C@@H]1OC[C@H](C[C@@H]2O[C@H]2[C@@H](C)[C@H](C)O)[C@@H](O)[C@H]1O", "activity change, negative = cytotoxicity": "20.4% (inactive)"},
      {"molecule": "C[C@H]1O[C@@H](O[C@H]2[C@@H](O)C[C@H](O[C@H]3[C@@H](O)C[C@H](O[C@H]4CC[C@@]5(C)[C@H](CC[C@@H]6[C@@H]5C[C@@H](O)[C@]5(C)[C@@H](C7=CC(=O)OC7)CC[C@]65O)C4)O[C@@H]3C)O[C@@H]2C)C[C@H](O)[C@@H]1O", "Potency": "0.631 µM (active)"},
      {"molecule": "CC(=O)Nc1ccc(NC(=S)NC(=O)c2ccc(C(C)(C)C)cc2)cc1", "activity change, negative = cytotoxicity": "-15.2% (inactive)"},
      {"molecule": "C=C1CC[C@H](O)CC1=C/C=C1\\CCC[C@]2(C)[C@@H]([C@H](C)/C=C/[C@H](C)C(C)C)CC[C@@H]12", "activity change, negative = cytotoxicity": "1.46% (inactive)"},
      {"molecule": "O=C1c2ccccc2C(=O)c2c1ccc(O)c2O", "activity change, negative = cytotoxicity": "8.6% (inactive)"},
      {"molecule": "C[C@]12CC[C@@H]3c4ccc(OC(=O)c5ccccc5)cc4CC[C@H]3[C@@H]1CC[C@@H]2O", "activity change, negative = cytotoxicity": "-1.3% (inactive)"},
      {"molecule": "CC1CC(OC(=O)C(O)c2ccccc2)CC(C)(C)C1", "note": "(stereo not given)", "activity change, negative = cytotoxicity": "13.2% (inactive)"},
      {"molecule": "O=C(O)CCC(=O)c1ccc(-c2ccccc2)cc1", "activity change, negative = cytotoxicity": "-9.55% (inactive)"}
    ]}
  ]
}
